Test systems include SK-MEL-2 melanoma; EKVX NSCLC; SN12C renal; UO-31 renal; TK-10 renal; ACHN renal; CAKI-1 renal; A498 renal; CCRF-CEM leukemia; MOLT-4 leukemia.
Assay in all cases: NCI-60 one-dose screen, 48 h (100 = growth as untreated, 0 = no growth, -100 = all killed)
Holding throughout (details): 10 µM unless noted

Compounds without any hit were thinned out: in the full panel of roughly 83,000, 20% have a hit.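 The endpoint reported here, percent growth, reads 100 for growth as untreated, 0 for no net growth and -100 for all cells dead.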 Values without a mark were called inactive. Calls of active or inactive are those of the source. Rule for the calls: active = growth percent below 10; inactive = the rest.

As for `CC1=C(CCC(C)NCc2ccc(OCCCN3CCCCC3)cc2)C(C)(C)CCC1` (stereo not drawn), the growth in the assay with SK-MEL-2 melanoma was -82.1% (active); with EKVX NSCLC, -39.1% (active); in the assay on SN12C renal, -60.7% (active); in the assay with UO-31 renal, -95.5% (active); in the assay with TK-10 renal, -94.3% (active); in the assay with ACHN renal, -83.6% (active). Besides, the growth is -55.7% (active) in the assay with CAKI-1 renal, -71.5% (active) in the assay on A498 renal and -39.6% (active) in the assay with CCRF-CEM leukemia.
For `C=C1C(=O)O[C@H]2[C@H]1CC/C(COC(=O)CSCSCC(=O)OC/C1=C/CC[C@@]3(C)O[C@H]3[C@H]3OC(=O)C(=C)[C@@H]3CC1)=C\CC[C@@]1(C)O[C@@H]21`, the growth in the assay on SK-MEL-2 melanoma was 59%; with EKVX NSCLC it was 15.9%; with SN12C renal, 5.07% (active); with UO-31 renal it was -0.857% (active); in the assay on TK-10 renal it was 15.3%; with ACHN renal, 7.98% (active). For the same molecule, the growth was 15.9% in the assay on CAKI-1 renal, 83.6% with A498 renal and -35% (active) in the assay with CCRF-CEM leukemia.
As for `CCCCNc1cc(-c2cn[nH]c2-c2cc(C)cc(OC)c2)nc(-c2cccnc2)n1`, the growth in the assay on SK-MEL-2 melanoma is 115%; with EKVX NSCLC, 88.3%; with SN12C renal it was 95.3%; in the assay on UO-31 renal, 62.3%; in the assay on TK-10 renal, 97.2%; in the assay on ACHN renal it was 96.7%. In addition, the results for the growth in the assay with CAKI-1 renal, in the assay with A498 renal and in the assay with CCRF-CEM leukemia were 66.2%, 64.4% and 84.7%, respectively.
Consider `COc1ccc(/C=C/C(c2cc(OC)c(OC)c(OC)c2)n2cncn2)cc1` (stereo not drawn), for which the growth is 12.9% with SK-MEL-2 melanoma; 66% in the assay on EKVX NSCLC; 62% with SN12C renal; 64.4% with UO-31 renal; 48.5% in the assay with TK-10 renal; 57.5% in the assay with ACHN renal. Also, the growth is 51.6% in the assay with CAKI-1 renal, 36.4% with A498 renal and 35.1% in the assay on CCRF-CEM leukemia.
`C=C(C)[C@@H]1CC[C@]2(COC(C)=O)CC[C@]3(C)[C@H](CC[C@@H]4[C@@]5(C)CCCN(C(C)=O)C(C)(C)[C@@H]5CC[C@]43C)[C@@H]12`: the growth in the assay with SK-MEL-2 melanoma is 61.3%; in the assay with EKVX NSCLC, 90%; with SN12C renal it was 67.5%; in the assay on UO-31 renal it was 77%; in the assay on TK-10 renal, 90.3%; in the assay on ACHN renal, 27.9%. Moreover, the growth in the assay on CAKI-1 renal was 24.3%; with A498 renal, 108%; in the assay on CCRF-CEM leukemia, 59.9%.
Take `O=C(/C=C(O)/C=C/c1cccc2[nH]ccc12)/C=C/c1cccc2[nH]ccc12`: the growth was 85.9% in the assay with SK-MEL-2 melanoma; 97.8% with EKVX NSCLC; 82.5% with SN12C renal; 52% with UO-31 renal; 83.9% in the assay with TK-10 renal; 84.4% in the assay with ACHN renal. The growth was 74.6% in the assay on CAKI-1 renal, 112% in the assay on A498 renal and 65.4% in the assay with CCRF-CEM leukemia.
For `C/C(=N\O)[C@@H]1CC[C@]2(CO)CC[C@]3(C)[C@H](CC[C@@H]4[C@@]5(C)CCCNC(C)(C)[C@@H]5CC[C@]43C)[C@@H]12`, the growth with SK-MEL-2 melanoma was 95.2%; with EKVX NSCLC, 92.7%; with SN12C renal, 85.4%; in the assay with UO-31 renal it was 69.3%; with TK-10 renal, 109%; in the assay with ACHN renal, 98.6%. Also, the growth is 79.4% in the assay on CAKI-1 renal, 107% in the assay with A498 renal, 58.9% in the assay with CCRF-CEM leukemia and 33.3% in the assay with MOLT-4 leukemia.
As for `Clc1ccccc1-c1cnn2cc(-c3ccccc3)cnc12`, the growth in the assay on SK-MEL-2 melanoma is 101%; with EKVX NSCLC, 83.3%; in the assay on SN12C renal, 79.5%; in the assay with UO-31 renal, 84.6%; with TK-10 renal, 89.1%; with ACHN renal it was 74.1%. Further, the growth is 81.4% with CAKI-1 renal, 72% with A498 renal and 89.2% in the assay on CCRF-CEM leukemia.
As for `Oc1ccc(/C=C/c2ccc(O)cc2)cc1`, the growth is 90.8% in the assay with SK-MEL-2 melanoma; 76.5% in the assay on EKVX NSCLC; 62.5% with SN12C renal; 21.5% in the assay on UO-31 renal; 61.1% in the assay on TK-10 renal; 11% in the assay on ACHN renal. Further, the growth in the assay on CAKI-1 renal is 78.7%; with A498 renal, 77.5%; in the assay on CCRF-CEM leukemia, 4.33% (active).
As for `CCN(CC)c1ccc(CNc2cc(C)nc3ccccc23)cc1`, the growth with SK-MEL-2 melanoma is 84.2%; in the assay on EKVX NSCLC, 42.6%; in the assay with SN12C renal, 75.4%; with UO-31 renal, 40%; with TK-10 renal, 67%; with ACHN renal, 64.6%. The growth is 53.2% with CAKI-1 renal, 52.5% in the assay on A498 renal, 70% with CCRF-CEM leukemia and 86.4% with MOLT-4 leukemia.
Regarding `COC(=O)c1c2c(n3ccccc13)C(=O)c1ccccc1C2=O`, the growth in the assay on SK-MEL-2 melanoma is 75.3%; in the assay with EKVX NSCLC, 70.9%; with SN12C renal, 53.2%; in the assay with UO-31 renal it was 35%; with TK-10 renal, 80.7%; with ACHN renal, 38.6%. Further, the growth in the assay with CAKI-1 renal is 56%; in the assay on A498 renal, 67.1%; in the assay on CCRF-CEM leukemia, 59.1%.
As for `CC1=C2[C@@H](CC1)[C@]1(C)O[C@@](C3CCCCC3)(C[C@H]1OC(=O)CO)[C@H]2OC(=O)/C=C/c1ccccc1`, the growth was 80.3% with SK-MEL-2 melanoma; 83.3% in the assay with EKVX NSCLC; 32.1% in the assay with SN12C renal; -5.9% (active) in the assay on UO-31 renal; 97.6% with TK-10 renal; 3.28% (active) in the assay on ACHN renal. Also, the growth with CAKI-1 renal was 78.4%; in the assay with A498 renal, -89.9% (active); in the assay with CCRF-CEM leukemia, 78.5%.
Consider `N#Cc1cccc(C2C3=C(COC3=O)N(CCO)c3cc4c(cc32)OCO4)c1` (stereo not drawn), for which the growth was 26.8% in the assay with SK-MEL-2 melanoma; 51.8% in the assay with EKVX NSCLC; 44.2% in the assay with SN12C renal; 43.4% in the assay with UO-31 renal; 50% in the assay with TK-10 renal; 39.2% with ACHN renal. The values for the growth with CAKI-1 renal, with A498 renal and with CCRF-CEM leukemia were 29.7%, 11.9% and 7.91% (active), respectively.
For `COc1ccc(/C=C/C(=O)c2cc3c(N)c(C(=O)Nc4cccc(Cl)c4C)sc3nc2C)cc1`, the growth was 51.6% in the assay on SK-MEL-2 melanoma; 44.5% in the assay with EKVX NSCLC; 4.97% (active) in the assay with SN12C renal; 22.9% in the assay on UO-31 renal; 28.7% with TK-10 renal; 17.7% with ACHN renal. Further, the growth was 13.2% with CAKI-1 renal, 4.47% (active) in the assay on A498 renal and 10.9% in the assay on CCRF-CEM leukemia.

The record behind these values is PubChem BioAssay (NCI).
